Bioassay records from PubChem.
This is a sample that favours compounds with a hit; in the whole collection about 2.8% have one here.
TRPM1 prom inh – inhibitors of MITF-driven TRPM1 promoter in melanoma cells; 330,000 tested, 0.83% active; inhibition, % at 12.5 µM; SK-MEL-5 TRPM1 promoter luciferase, 24 h;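 active = mean inhibition across replicates of 60% or more, whatever share of single replicates reaches that level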
Shn3 inh set2 – inhibitors of Schnurri-3 3'UTR reporter in osteoblasts; Clone20 osteoblast Shn3 3'UTR firefly luciferase, 24 h; inhibition, % at 12.5 µM; 360,000 tested, 0.52% active; AID 588674;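 active = mean inhibition of at least 75% with every replicate also reaching 75%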;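 note: 0% = median of neutral control wells and 100% = pilot-screen positive control compound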
KKLEB cytotox – reduces viability of KKLEB cystic fibrosis airway cells | KKLEB CF airway cells viability, ATPlite luminescence, overnight; stronger effect = lower value; cells stimulated with P. aeruginosa culture filtrate | activity change (cytotoxicity), % at 5 µM | 360,000 tested, 0.36% active;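 active = corrected activity change at or below -50% at 5 µM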
HIF-2a block – HIF-2a inhibition. 786-0 RCC cells HIF-2a reporter, luciferase luminescence, overnight. inhibition, % at 18.8 µM. 360,000 tested, 0.72% active. AID 624352;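 active = inhibition of the luminescence signal of 40% or more relative to plate controls, in a single-dose primary screen at 18.75 µM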
Peg3 prom inh – Peg3 promoter activity inhibition; inhibition, % at 20 µM; 360,000 tested, 1.7% active; HeLa PEG-Prom luciferase reporter, luminescence, overnight;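 active = inhibition of at least 50% at 20 µM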
CF NFkB inh – blocks PAF-induced NF-kB reporter in cystic fibrosis cells | KKLEB NF-kB-GFP reporter, GFP fluorescence overnight | inhibition, % at 5 µM | 360,000 tested, 0.86% active | AID 588850;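 active = at least 50% inhibition at 5 µM, scaled per plate between neutral and stimulator controls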;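 note: PAF is a Pseudomonas aeruginosa culture filtrate used as stimulus; plate controls were PAF-stimulated DMSO wells for no effect and unstimulated DMSO wells for full effect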
The depositor's hits bear a star; . = not tested or not shown.

SMILES	TRPM1 prom inh	Shn3 inh set2	KKLEB cytotox	HIF-2a block	Peg3 prom inh	CF NFkB inh
Cc1cc(C)cc(NC(=S)NCc2ccc3[nH]c4c(c3c2)CCCC4)c1	9	8	-1	0	67*	-1
OCCNCc1ccc(OCc2ccc(Cl)cc2Cl)cc1	-23	-28	3	-74	-41	-8
CCOC(=O)c1c(C)nc2c(c1-c1cc(OC)c(OC)c(OC)c1)C(=O)c1ccccc1-2	-4	5	11	12	28	-7
NS(=O)(=O)c1ccc(CCNCc2ccccc2OCc2ccc(Cl)cc2)cc1	3	61	0	-2	87*	14
O=C(Cn1ncc(N2CCCC2)c(Cl)c1=O)c1ccc(Cl)cc1	-24	-37	9	-163	-236	6
CCCCn1nnnc1C(c1cc2ccccc2o1)N(CCN(C)C)Cc1ccccc1 (stereo not drawn)	.	.	.	-11	.	.
Cc1ccc(-c2csc(=Nc3cccnc3)n2CCCn2ccnc2)cc1C	3	77	-6	11	28	75*
CC1=C(C(=O)N(C)C)CC(CC(=O)NCc2cccc3ccccc23)C(=O)N1CCCN1CCCC1=O (stereo not drawn)	.	-3	0	0	-3	-14
CC(=O)Nc1nc2ccc(-c3nc4ccccc4o3)cc2s1	-19	-52	-24	-182	-276	9
O=C(N/N=C/c1cc(Br)ccc1O)C(=O)Nc1ccccc1OC(F)(F)C(F)F	66*	85*	-12	3	57*	3
COc1cc(OC)c2c(-c3cccc(-c4ccc(C(C)=O)cc4)c3)cc(=O)oc2c1	42	-4	-6	1	-12	55*
CC(=O)Oc1ccc2ccc3ccc(C(C)=O)cc3c2c1	-13	-12	-6	7	-12	-86
O=C(Cc1ccc(-c2ccccc2)cc1)Nc1ncccc1O	-32	-72	-6	-178	-171	11
COc1ccccc1CNC(=O)Cn1cc([N+](=O)[O-])ccc1=O	-4	5	14	-10	5	19
Cc1ccc(-n2nc(C)c3c(-c4cccs4)c(C#N)c(N)nc32)cc1	17	25	-4	3	86*	26
Cc1cc(C)c2nc3nc(C)c(C)cc3c(N)c2c1	41	-6	-3	-10	66*	-115
C=CCC[C@@H](Cc1ccc(F)cc1)C(=O)OC[C@H](Cc1c[nH]c2ccccc12)NC(=O)[C@H](CC=C)CC(=O)N(CCO)Cc1ccccc1	17	6	2	-21	64*	2
COc1ccc(N=Nc2ccc(N)nc2N)cc1	-66	-58	20	-342	-358	-32
CCOc1ccccc1Nc1nc(-c2sc(NC(=O)c3ccco3)nc2C)cs1	45	14	-10	15	60*	19
O=C(Nc1cc(S(=O)(=O)N2CCOCC2)ccc1N1CCOCC1)c1ccc([N+](=O)[O-])s1	83*	20	1	-4	3	-12
COc1ccc(CNC(=O)O[C@H]2C[C@@H]3C(=O)N(c4ccccc4)C(=O)[C@@H]3[C@@H]3CN(S(=O)(=O)c4ccc(C)cc4)C[C@]23O)cc1OC	.	-3	5	-8	-5	2
COc1ccc(Cl)c2sc(N(CCN(C)C)C(=O)CCS(=O)(=O)c3ccc(C)cc3)nc12	5	-4	-12	2	18	17
c1ccc2c(c1)Nc1cc3ccccc3cc1S2	-60	-82	10	-143	-149	-1
COc1ccc2c(c1)CN(C)S(=O)(=O)c1ccccc1-2	-1	5	7	5	11	-11
N#CC(C#N)=C(Nc1ccc(F)cc1)SCc1cccc(Br)c1	63*	77	-42	-33	21	51*
SMILES	TRPM1 prom inh	Shn3 inh set2	KKLEB cytotox	HIF-2a block	Peg3 prom inh	CF NFkB inh
OCCCCNCc1ccc(OCc2ccc(Cl)cc2Cl)cc1	-5	-2	-15	-23	100*	23
CCc1nc2ccc(C(=O)Nc3cc(-c4ccccc4)ccc3OC)cn2c1N(C)Cc1nccs1	.	-17	-35	-10	67*	45
CN(C)c1ccc(/C=C/c2c([N+](=O)[O-])c(=O)n(C)c(=O)n2C)cc1	7	-23	11	-31	3	-13
CCSc1nnc(NC(=O)c2ccc3c(c2)OCO3)s1	-55	-11	-14	-227	-258	7
COc1ccc(-c2nnn(Cc3ccccc3)n2)cc1OC	-25	-2	-6	-71	-28	-11
COc1ccc(/C=C(/C(=O)c2cccs2)N2C=CC=CC2=C(C#N)C#N)cc1	46	67	-22	1	94*	29
C[C@H]1C[C@@H]2[C@H]([C@@H](O)C[C@@]3(C)[C@H]2CC[C@]3(O)C(=O)CO)[C@@]2(C)C=CC(=O)C=C12	5	-13	20	17	-9	74*
CC(C)CN1CCN(C(=O)COC(=O)c2ccc(S(C)(=O)=O)c([N+](=O)[O-])c2)CC1	.	75	-7	94*	97*	79*
OCCN1CCN(CCCN2c3ccccc3Sc3ccc(Cl)cc32)CC1	-8	-23	-17	-3	10	1
CC(C)C[C@H](N)c1nnc(S(=O)(=O)Cc2ccc(F)cc2)o1	33	90*	-12	17	114*	90*
CCN1C(=O)[C@@H]2[C@@H]3CN(S(=O)(=O)c4ccc(C)cc4)[C@@H](c4ccccc4)[C@@H]3C(=O)C[C@@H]2C1=O	.	-16	2	13	4	-16
CN[C@H](C)C(=O)NC[C@H]1O[C@@H](n2cnc3c(N)ncnc32)[C@H](O)[C@@H]1O	9	-9	-5	2	-7	-16
O=C(N/N=C/c1ccc(O)cc1)Nc1cccc2nsnc12	-53	50	-38	-72	32	69*
COc1ccc(OC)c(NC(=O)CSc2ncnc3c2cnn3-c2ccccc2Cl)c1	29	89*	3	27	13	-16
O=C(N/N=C/c1cc([N+](=O)[O-])ccc1O)c1cc(-c2ccccc2)nc2ccccc12	48	88*	-7	7	47	21
C=CCN1c2ccccc2[C@]23C[C@@H](C(=O)OC)N(C(=O)OCC)C2=NC(C(=O)OC)=C(C(=O)OC)[C@H]13	1	-5	4	14	-13	-11
Cc1sc(-n2c(C)cc(/C=C3\SC(=S)NC3=O)c2C)c(C#N)c1C	14	-33	-20	-127	75*	-22
O=S(=O)(Nc1nc2ccccc2nc1Nc1cccc(S(=O)(=O)N2CCCCC2)c1)c1ccccc1	17	25	-61*	23	69*	65*
COc1ccc(CCNC(=O)c2cc3c(=O)n4ccccc4nc3n(C3CCCCC3)c2=N)cc1OC	6	8	-1	7	34	13
COc1cccc(/C=N/NC(=O)CN(C)S(=O)(=O)c2ccccc2)c1OC	-41	1	2	-128	-92	1
